Measured values reported in PubChem BioAssay (NCI).
Compounds without any hit were thinned out: in the full panel of roughly 83,000, 20% have a hit.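 Single-concentration screen, 48 h exposure, 96-well plates. Endpoint: percent growth. Below 10 = active.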 Unmarked numbers belong to inactive results. Calls of active or inactive are those of the source.

The compounds below were run on IGROV1 ovarian (assay: NCI-60 one-dose screen, 48 h (100 = growth as untreated, 0 = no growth, -100 = all killed)). Settings: 10 µM.

Question: Which growth does the source give for O=C(NO)c1ccc(-c2nc3ccc4[nH]ncc4c3c3c2CCCC3)cc1 here?
Answer: The growth was -18.9% (active).

Question: With O=C(CNc1nc(-c2ccccc2)cs1)Nc1ccc(Cl)cc1 as the compound, how does the growth read?
Answer: The growth was -78.6% (active).

Question: Which growth does the source give for COc1cc2c3c(n(CCCN4CCOCC4)c(=O)c2cc1OC)-c1nc2c(cc1C3=O)OCO2 here?
Answer: The growth was 36.7%.

Question: Which growth does the source give for Cc1ccc(/C=C/C(=O)c2ccc(NC(=O)CSc3nnc(-c4c[nH]c5ccccc45)n3-c3ccccc3)cc2)c(C)c1 here?
Answer: The growth was 66.8%.

Question: O=C(CN1CCN(c2ncnc3c2cnn3-c2ccccc2)CC1)Nc1nncs1 was tested. Which growth did it give?
Answer: The growth was -41.8% (active).

Question: With CC(=O)Oc1ccccc1C(=O)Oc1ccc(C(=O)/C=C/c2ccncc2)cc1 as the compound, how does the growth read?
Answer: Its growth is 22.3%.

Question: With O=C(NC(=S)N1CCN(c2ncnc3c2cnn3-c2ccccc2)CC1)c1ccc(Cl)cc1 as the compound, how does the growth read?
Answer: The growth was 70.9%.

Question: C/C(=N\N=C\c1ccc(N(C)C)cc1)c1ccc2c(c1)Nc1ccccc1S2 was tested. Which growth did it give?
Answer: Its growth is 68.9%.

Question: COC(=O)C[C@](O)(CCCC(C)(C)O)C(=O)O[C@H]1C(OC)=C[C@@]23CCC(=O)N2CCc2cc4c(cc2[C@@H]13)OCO4 was tested. Which growth did it give?
Answer: The growth was 93%.

Question: How did the growth turn out when CN1CCN(Cc2ccc(NC(=O)c3cncc(C#Cc4cnc5ccc(N[C@H]6CCOC6)nn45)c3)cc2C(F)(F)F)CC1 was run?
Answer: The growth was -74.6% (active).

Question: How did the growth turn out when CCOc1ccc(/C=N/NC(=O)Cn2nc(Cc3ccc([N+](=O)[O-])cc3)c3onc(C)c3c2=O)cc1 was run?
Answer: The growth was 27.6%.

Question: How did the growth turn out when CN1CCN(c2ccc(C(=O)/C=C/c3ccc(OC(F)F)cc3)cc2)CC1 was run?
Answer: The growth was 27.5%.

Question: How did the growth turn out when COc1ccc(C2N(c3ccc(Br)cc3)N=C(C(C)=O)N2[C@H]2[C@H](OC(C)=O)O[C@H](COC(C)=O)[C@@H](OC(C)=O)[C@@H]2OC(C)=O)cc1 (some centres undefined) was run?
Answer: Its growth is 77.8%.

Question: With CCOC(=O)C1=C(N)N(c2ccccc2)C2=C(C(=O)CC(C)(C)C2)C1c1ccc(Cl)cc1 (centres undefined) as the compound, how does the growth read?
Answer: The growth was 59.5%.

Question: With CCCn1c(=O)c2[nH]c(-c3ccc(OCc4nc5ccc(F)cc5[nH]4)cc3)nc2n(CCC)c1=O as the compound, how does the growth read?
Answer: The growth was 28.1%.

Question: Which growth does the source give for Cc1ccc(/C(CSc2nnc(-c3c[nH]c4ccccc34)n2-c2ccccc2)=N/O)cc1 here?
Answer: The growth was -62.4% (active).

Question: With CN1CCN(c2ccc(C(=O)/C=C/c3cc(C(F)(F)F)ccc3Cl)cc2)CC1 as the compound, how does the growth read?
Answer: Its growth is -82.7% (active).

Question: For COc1ccc(C(=O)Nc2sc3c(c2C#N)CCC(=O)C3)cc1C(F)(F)F, which growth is on record?
Answer: Its growth is 13.7%.

Question: With Cc1ccc(/C=C/C(=O)c2ccc(NC(=O)CSc3nnc(-c4c[nH]c5ccccc45)n3-c3ccccc3)cc2)cc1 as the compound, how does the growth read?
Answer: Its growth is 93.1%.

Question: How did the growth turn out when COc1ccc(Nc2nc(N)n(Cc3cccc(Br)c3)n2)cc1 was run?
Answer: Its growth is 12%.

Question: Which growth does the source give for O=C1CCC(N2Cc3cc(NC(=O)COc4ccccc4)ccc3C2=O)C(=O)N1 (centres undefined) here?
Answer: The growth was 45.8%.

Question: O=C(/C=C/Nc1ccccc1)c1ccc2c(c1)Nc1ccccc1S2 was tested. Which growth did it give?
Answer: Its growth is 87.3%.

Question: How did the growth turn out when COc1cc2c(c(OC)c1OC)C(=O)CC(c1cccc(NC(=O)c3cccc(N)c3)c1)O2 (centres undefined) was run?
Answer: Its growth is 86.7%.

Question: For Cc1noc2c(Cc3ccc([N+](=O)[O-])cc3)nn(CC(=O)N/N=C/c3ccc(Br)cc3)c(=O)c12, which growth is on record?
Answer: Its growth is 95.9%.

Question: How did the growth turn out when COc1ccc(-c2nc(Nc3ccccc3S(N)(=O)=O)c3ccccc3n2)cc1 was run?
Answer: The growth was 43.4%.

Question: For COc1cc(/C=C/C(=O)c2ccc(NC(=O)CSc3nnc(-c4c[nH]c5ccccc45)n3-c3ccccc3)cc2)cc(OC)c1OC, which growth is on record?
Answer: Its growth is 48.8%.

Question: With O=C(CSc1nnc(-c2ccc3nc(-c4ccc(Cl)cc4)[nH]c3c2)o1)Nc1ccc(Br)cc1 as the compound, how does the growth read?
Answer: The growth was 23.2%.

Question: For Cc1ccn2c(C(=O)c3ccccc3)cc(-c3cc(-c4ccc(N(C)C)cc4)c(C#N)c(N)n3)c2c1, which growth is on record?
Answer: Its growth is 86.3%.

Question: O=C1c2ccccc2C(=O)c2c1c(C(=O)c1ccc(Cl)cc1)n1c2ccc2c3ccccc3ccc21 was tested. Which growth did it give?
Answer: The growth was 105%.

Question: For Cn1c(O)c(N=Nc2nc(-c3cc4ccccc4oc3=O)cs2)c2cc(Br)ccc21, which growth is on record?
Answer: The growth was 64.2%.

Question: For Cn1cc(-c2cc(N)n3nc(-c4c[nH]c5ccc(Br)cc45)cc3n2)c2cccnc21, which growth is on record?
Answer: Its growth is -69.8% (active).

Question: With COc1ccc2c3nc4cc(C)c(C)cc4nc3n(CCN(C)C)c2c1 as the compound, how does the growth read?
Answer: Its growth is -8.59% (active).

Question: O=C(CSc1nnc(-c2c[nH]c3ccccc23)n1-c1ccccc1)c1ccc(Br)cc1 was tested. Which growth did it give?
Answer: The growth was 64.1%.

Question: OCc1[nH]nc2cc(Nc3ncc4ccc(Br)c(OC5CCC(O)CC5)c4n3)ccc12 (centres undefined) was tested. Which growth did it give?
Answer: The growth was -12.4% (active).
